High-throughput results as filed in PubChem BioAssay.
COUP-TFII inh – inhibitors of human COUP-TFII (NR2F2) | HEK293T NGFI-A luciferase reporter, luminescence | inhibition, % at 8.6 µM | 370,000 compounds, 0.7% hits;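 active = inhibition above a per-plate cutoff, mean inhibition of test wells between control levels plus 3 SD, cut at about 38% in these data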;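 also: cells cotransfected with COUP-TFII expression vector driving the NGFI-A reporter; 0% = median of COUP-TF2 test wells and 100% = reporter-only cells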
Target sequence (P24468 whole entry, looked up): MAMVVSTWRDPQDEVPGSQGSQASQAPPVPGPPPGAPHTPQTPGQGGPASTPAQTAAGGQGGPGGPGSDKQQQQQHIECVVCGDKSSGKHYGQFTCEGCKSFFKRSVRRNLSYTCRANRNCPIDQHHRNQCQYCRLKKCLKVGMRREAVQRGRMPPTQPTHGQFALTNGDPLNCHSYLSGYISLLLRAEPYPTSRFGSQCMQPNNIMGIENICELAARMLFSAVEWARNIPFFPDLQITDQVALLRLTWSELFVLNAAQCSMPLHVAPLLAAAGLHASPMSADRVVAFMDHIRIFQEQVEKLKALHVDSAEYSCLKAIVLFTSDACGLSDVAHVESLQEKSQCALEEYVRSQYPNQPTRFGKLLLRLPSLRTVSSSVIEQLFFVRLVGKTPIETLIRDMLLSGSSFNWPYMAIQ
Gli-Sufu block – blocks Gli-Sufu signaling in a luciferase reporter; Sufu-KO-LIGHT fibroblasts, Gli luciferase reporter luminescence; inhibition, % at 5 µM; 340,000 compounds, 0.74% hits; AID 588413;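 active = inhibition above about 55%, limit read from the data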;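 also: 0% = DMSO-treated cells and 100% = wells with medium but no cells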
NCOA2 inhibitor – human SRC2 (NCOA2) inhibition; Q15596; HEK293 GAL4-SRC2 luciferase reporter, luminescence; inhibition, % at 9 µM; 370,000 compounds, 0.17% hits;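 active = inhibition above the mean inhibition of all tested compounds plus 3 SD, set per campaign, cut at about 52% in these data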;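 also: 0% = DMSO treated cells and 100% = cells given Gossypol at 36 µM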
NR5A2 inv ag – NR5A2 inverse agonism in reporter assay | HEK293T StAR-luciferase reporter, LRH-1 transfected, 24 h | inhibition, % at 3.6 µM | AID 602396 | 360,000 compounds, 0.13% hits;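 active = inhibition above the mean inhibition of all tested compounds plus 3 SD, cut at about 73% in these data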;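 also: 0% = DMSO wells and 100% = reporter-only cells lacking LRH-1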
SRC1 inh – inhibits human SRC1 coactivator. Q15788. HEK293 GAL4-SRC1 luciferase reporter, luminescence. inhibition, % at 3.6 µM. 360,000 compounds, 0.12% hits;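 active = inhibition above the campaign mean plus 3 SD, with each screening campaign given its own cutoff, cut at about 60% in these data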;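 also: 0% = DMSO treated cells and 100% = gossypol at 36 µM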
SRC3 inh – inhibits human SRC3 coactivator | Q9Y6Q9 | HEK293 GAL4-SRC3 luciferase reporter, luminescence | inhibition, % at 3.6 µM | 360,000 compounds, 0.17% hits | AID 588352;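 active = inhibition above a per-campaign cutoff, the mean of all compounds plus 3 SD, cut at about 60% in these data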;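 also: 0% = DMSO-treated cells and 100% = gossypol-treated cells at 36 µM; higher means less SRC3-driven luciferase light from the GAL4 reporter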
* = called active by the depositor; nt = no result shown. Rows were chosen to be rich in hits. Some 1.3% of all compounds tested hit in one or more screens of this group.

SMILES | COUP-TFII inh | Gli-Sufu block | NCOA2 inhibitor | NR5A2 inv ag | SRC1 inh | SRC3 inh
C=C1C(=O)C=C2CN(C(=O)c3ccccc3)[C@@](Cc3ccc(F)cc3)(C(=O)OC)[C@@H]12 | nt | 62* | nt | 56 | 20 | 48
CCOc1ccccc1NC(=O)c1ccc(CN2CCc3ccccc3C2)cc1 | 9 | -40 | 0 | 37 | 1 | -14
CCOCCCNC(=O)c1ccc2c(c1)ncn2-c1ccc(C)cc1C | 0 | 31 | -14 | 6 | -14 | -10
CCc1ccc(S(=O)(=O)/N=C2\C=C(Nc3ccc(O)cc3)C(=O)c3ccccc32)cc1 | nt | 88* | nt | 90* | 88* | 89*
CCCCCCCCNc1ncnc2[nH]ncc12 | 38* | 35 | 11 | 12 | 25 | 12
COc1ccccc1/C=N/NC(=O)C(=O)Nc1ccccc1OC(F)(F)C(F)F | 11 | 16 | 16 | 12 | 1 | 19
COc1ccc2c(c1)C[C@@H]1CC(C)(C)CN1S2(=O)=O | -14 | nt | nt | nt | nt | nt
C=CCn1c(SCC(=O)NC2CCS(=O)(=O)C2)nc2scc(C3CC3)c2c1=O (centres undefined) | 1 | -2 | 2 | -16 | -1 | 12
Nc1[nH]c(C(=O)c2ccc(Br)cc2)c(-c2ccccc2Cl)c1C(=O)NCCc1c[nH]c2ccccc12 | 4 | nt | -23 | nt | nt | nt
CN(CCO)c1ccc2c(c1)Oc1ccccc1CN(Cc1cn(Cc3ccc(C(F)(F)F)cc3)nn1)S2(=O)=O | -21 | nt | 9 | nt | nt | nt
CCN1CCN(C(c2cccnc2)c2c(NC(=O)c3ccco3)sc(C)c2C)CC1 (centres undefined) | 6 | 1 | -23 | 0 | -1 | -9
O=C(CCl)N=c1sccn1Cc1ccc(Cl)cc1Cl | -9 | 95* | 20 | 34 | 0 | 16
Clc1ccc(SCc2cc(-c3ccccc3)on2)cc1 | -20 | -11 | -11 | -21 | 4 | 1
COc1ccc(/C=C2\CN(Cc3ccccc3)C/C(=C\c3ccc(OC)c(O)c3)C2=O)cc1O | 4 | 9 | 52* | 16 | 33 | 43
S=C1Cc2ccccc2N1 | 60* | 13 | 67* | 64 | -1 | 17
Cc1ccc(NC2=C/C(=N\S(=O)(=O)c3cccs3)c3ccccc3C2=O)c(C)c1 | nt | 65* | nt | 40 | 67* | 70*
O=C(N/N=C\c1c(O)ccc2ccccc12)c1cncc(Br)c1 | -17 | 85* | 17 | 28 | 51 | 69*
C[C@H](O)[C@@H]1CN2CCc3c([nH]c4cccc(-c5ccccc5)c34)[C@@H]2C[C@@H]1N(C)C(=O)Nc1ccccc1 | -17 | nt | 3 | nt | nt | nt
CN(Cc1cnc2nc(N)nc(N)c2n1)c1ccc(C(=O)NC(CCC(=O)O)C(=O)O)cc1 (centres undefined) | -6 | 6 | 4 | 79* | 78* | 83*
COC(=O)C1CN(Cc2ccccc2)CCS(=O)(=O)N1Cc1ccc(C(F)(F)F)cc1 (centres undefined) | 14 | nt | -2 | nt | nt | nt
O=S(=O)(Nc1cccc2ncccc12)c1cccs1 | nt | 87* | nt | -4 | -64 | -70
COC(=O)c1cc(-c2ccc(Cl)s2)c(=O)n2c1CCC2 | -19 | nt | -5 | nt | nt | nt
CCOC(=O)N1CCN(C(=O)c2ccccc2NC(=O)c2ccc(C(C)(C)C)cc2)CC1 | 8 | -5 | -22 | 6 | -23 | 14
O=C1C[C@H](C(=O)Nc2ccc(Cl)cc2)[C@@H](c2ccccc2)O1 | -8 | nt | -34 | nt | nt | nt
CN1/C(=C/c2cc[n+](C)c3ccccc23)C=Cc2ccccc21 | nt | 89* | nt | 41 | 32 | 40
SMILES | COUP-TFII inh | Gli-Sufu block | NCOA2 inhibitor | NR5A2 inv ag | SRC1 inh | SRC3 inh
Cc1cccc(C)c1NS(=O)(=O)c1ccc(-c2cnc(C3CC3)o2)cc1 | -40 | 57* | 38 | 39 | -30 | 36
Cn1c(=O)c2cc(NC(=O)CCc3ccc(O)cc3)ccc2n1Cc1cccc(C(F)(F)F)c1 | 9 | nt | -4 | 74* | 44 | 59
COc1cccc2[nH]c(=O)c(-c3ccccc3)cc12 | -31 | -65 | -44 | -98 | -61 | 83*
CCOC(=O)/C(=C\c1cccnc1)C(=O)c1cc(C(C)=O)c(Nc2ccccc2)s1 | nt | 60* | nt | 28 | -96 | -14
O=C(O)CCCCCCCCc1cn(Cc2ccc(C(=O)c3ccccc3)cc2)nn1 | -1 | -11 | -11 | -3 | -4 | 3
COc1cc(C(=O)NCCCN(C)C)ccc1OCC(=O)Nc1cccc(C(F)(F)F)c1 | -1 | 10 | -31 | -8 | 3 | 12
C[C@@]12C(=O)OC(=O)[C@]1(C)C1CCC2O1 | 66* | 40 | 61* | 59 | 53 | 71*
C/C(=N\NC(=O)c1ccccc1Cl)c1ccccn1 | -14 | 64* | 0 | -16 | -9 | -8
COc1cc2ccccc2ccc1=NO | 15 | -12 | 54* | 36 | 48 | 49
Cc1c(CN2CCC(C(=O)Nc3ccc(Oc4ccccc4)nc3)CC2)cnn1C | -1 | 13 | -7 | 13 | -13 | 9
CCCCN1C[C@@H](COCc2ccccc2)Oc2cc(F)ccc2S1(=O)=O | 5 | nt | 35 | nt | nt | nt
O=C(NC1CCCCC1)C(c1ccc(F)cc1)N(CCCN1CCOCC1)C(=O)c1ccc(CN2CCOCC2)o1 (centres undefined) | -4 | -4 | 0 | 21 | 93* | -5
COC(=O)[C@]12C[C@H](CC(=O)NCc3ccc(OC)c(OC)c3)C(=O)N(Cc3cccc4ccccc34)C1=C[C@H](C1CCCC1)O[C@@H]2C | 26 | nt | 18 | nt | nt | nt
COc1ccc(CNC(=O)COC(=O)c2cc(-c3ccc(Cl)s3)nc3ccccc23)cc1 | 8 | -13 | 4 | -19 | -23 | 83*
Cc1cc(Nc2cccc(C(F)(F)F)c2)cc(=O)n1-c1cccc(C(F)(F)F)c1 | 11 | nt | 12 | nt | nt | nt
Cc1ccc(S(=O)(=O)N2CCCC2C(=O)N2CCc3ccccc3C2)cc1 (centres undefined) | -19 | nt | 13 | nt | nt | nt
N#C/C(=C\c1ccc(Cl)cc1)C(=O)NC1CC1 | 11 | 7 | 0 | -1 | -8 | 18
Cc1cc(C(N)=O)c2ccccc2n1 | 9 | -5 | -2 | 0 | 8 | 17
COc1cccc(/C=N/NC(=O)c2ccc(-c3ccccc3)cc2)c1O | 12 | 34 | 16 | 53 | 45 | 68*
